The results in this text go back to PubChem BioAssay (EPA / NIEHS).

Inconclusive results are not listed. The source made the active and inactive calls. Rule for the calls: active = hit-call score of the fitted dose curve at least 0.9, where 1 is the maximum; inconclusive = response in the unintended direction; inactive = score below 0.9.

Sequence of Broad substrate specificity ATP-binding cassette transporter ABCG2 (Homo sapiens) (Q9UNQ0 whole entry, looked up): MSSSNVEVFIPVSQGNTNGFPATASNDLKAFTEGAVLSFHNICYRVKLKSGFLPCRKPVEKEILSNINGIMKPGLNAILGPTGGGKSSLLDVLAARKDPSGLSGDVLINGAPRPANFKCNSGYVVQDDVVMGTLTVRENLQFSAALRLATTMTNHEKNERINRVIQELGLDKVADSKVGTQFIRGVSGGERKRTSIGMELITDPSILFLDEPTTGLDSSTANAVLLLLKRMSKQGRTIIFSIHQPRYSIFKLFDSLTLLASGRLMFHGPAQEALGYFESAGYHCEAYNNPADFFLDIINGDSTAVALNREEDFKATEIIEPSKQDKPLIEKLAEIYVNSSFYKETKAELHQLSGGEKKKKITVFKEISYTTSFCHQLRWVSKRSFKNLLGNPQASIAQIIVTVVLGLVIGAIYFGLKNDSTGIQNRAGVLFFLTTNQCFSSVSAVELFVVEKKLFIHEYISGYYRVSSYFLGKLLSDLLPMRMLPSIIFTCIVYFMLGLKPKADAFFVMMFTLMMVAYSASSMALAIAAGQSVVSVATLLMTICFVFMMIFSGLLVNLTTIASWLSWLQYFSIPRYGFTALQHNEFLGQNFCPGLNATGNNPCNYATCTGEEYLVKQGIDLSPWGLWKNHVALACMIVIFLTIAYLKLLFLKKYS

Read-out in this assay: Broad substrate specificity ATP-binding cassette transporter ABCG2 (Homo sapiens) (UniProt Q9UNQ0)
Briefly: CLD_ABCG2_6hr: CellzDirect (CLD) Gene Expression Assay for ABC Transporter (ABCG2) at 6 hours (AID 2283660). As for the experimental part: CLD_6hr is a cell-based, multiplexed-readout assay that uses hepatocyte, a human liver primary cell, with measurements taken at 6 hours after chemical dosing in a 96-well plate.CLD_ABCG2_6hr is one of 16 assay component(s) measured or calculated from the CLD_6hr assay. It is designed to make measurements of mRNA induction, a form of inducible reporter, as detected with chemiluminescence signals by Quantitative Nuclease Protection Assay (qNPA) technology.Data from the assay component CLD_ABCG2_6hr was analyzed at the endpoint, CLD_ABCG2_6hr, in the positive analysis fitting direction relative to DMSO as the negative control and baseline of activity. Using a type of inducible reporter, gain-of-signal activity can be used to understand changes in the reporter gene as they relate to the gene ABCG2. Furthermore, this assay endpoint can be referred to as a primary readout. To generalize the intended target to other relatable targets, this assay endpoint is annotated to the transporter intended target family, where subfamily is ABC transporter.
Human hepatocyte cultures were treated daily for two consecutive days with fresh dosing solutions containing appropriate concentrations of the 320 ToxCast chemicals (chemical identities were blinded to CellzDirect and other ToxCast collaborators), vehicle control (0.2% DMSO), and positive control inducers as summarized in Table 1. Due to the large number of treatment groups and chemicals examined, the ToxCast chemicals were divided into two groups (spanning two independent cultures of hepatocytes from separate donor preparations (Hu778: ToxCast plates 1 and 2; Hu776: ToxCast plates 3 and 4). Each preparation of human hepatocyte cultures was treated with respective vehicle control, medium only control, set of six positive controls/reference chemicals for the five hepatic receptor pathways, and a subset of eight of the ToxCast chemicals (indoxacarb, pyrithiobac-sodium, norflurazon, cyhalofop-butyl, methomyl, thiram, acetochlor, and propiconazole). These replicate data, coupled with internal replicates designed within the blinded ToxCast chemical library, provided additional data to evaluate interindividual differences between hepatocyte preparations and their potential impact on chemical profiles.Cell morphology and integrity were evaluated using phase-contrast microscopy as an indicator of hepatocyte cell health (Tyson & Green, 1987). Cultures for each treatment group (i.e., media, vehicle [0.2% DMSO], positive control inducers [multiple concentrations], and the ToxCast chemicals [multiple concentrations]) were observed and cell morphology was assessed relative to vehicle control cultures at each harvest time point (0, 6, 24, or 48 h). […] Images were evaluated at the conclusion of the study to assess changes in cell integrity and account for the effects of chemical exposure on uncharacteristic changes in concentration-dependent gene expression profiles. The results from these determinations of apparent cytotoxicity were annotated (yes/no) alongside the corresponding qNPA data for reference.At the conclusion of each treatment period, hepatocyte cultures (96-well) were washed with 1 volume of HBSS, lysed by addition of 25 ul ArrayPlate lysis buffer (HTG, Tucson, AZ), and 70 ul/well of Denaturation Oil, denatured by incubation at 95C for 10 min, and frozen at approximately -70C until analysis by nuclease protection assay (qNPA) (Roberts et al., 2007). For qNPA analysis, cell lysates were thawed at 50C for approximately 30 min, qNPA probes were added, and samples were incubated at 95C for 10 min to begin the detection process by denaturing the target RNA, dissociating the duplexes and secondary structure hybridization. At the conclusion of the hybridization period, S1 nuclease reagent was added to each sample to digest all nonprotected nucleotides at 50C for 60-90 min. […]
On to `N#CC(CCc1ccc(Cl)cc1)(Cn1cncn1)c1ccccc1` (configuration not stated), for which the call was inactive.
With `COc1nc(C)nc(NC(=O)NS(=O)(=O)c2ccccc2CCC(F)(F)F)n1` the entry was “inactive”; with `COc1nc(C)nc(NC(=O)NS(=O)(=O)c2ccccc2Cl)n1`, “inactive”; with `Cc1c(F)c(F)c(COC(=O)C2C(/C=C(\Cl)C(F)(F)F)C2(C)C)c(F)c1F` (configuration not stated), “inactive”.
With `CC1COC(Cn2cncn2)(c2ccc(Oc3ccc(Cl)cc3)cc2Cl)O1` (configuration not stated) the entry was “inactive”; with `CNC(=S)S`, “inactive”.
Next, `CN(C)C(=S)SSC(=S)N(C)C`: “inactive”; `CCNc1nc(Cl)nc(NC(C)C)n1`: “inactive”.
On to `COC(=O)C(C)Oc1ccc(Oc2ccc(Cl)cc2Cl)cc1` (configuration not stated), for which the compound was called inactive.
Next, `COC(=O)c1ccccc1C(=O)OC`: “inactive”.
With `CCc1nn(C)c(C(=O)NCc2ccc(C(C)(C)C)cc2)c1Cl` the entry was “inactive”.
With `CCCN(CCC)c1c([N+](=O)[O-])cc(S(N)(=O)=O)cc1[N+](=O)[O-]` the entry was “inactive”; with `CS/C(C)=N/OC(=O)N(C)SN(C)C(=O)O/N=C(\C)SC`, “inactive”.
Regarding `CO/C=C(/C(=O)OC)c1ccccc1Oc1cc(Oc2ccccc2C#N)ncn1`, the call was inactive.
Next, `CCON=C(CC)C1=C(O)CC(c2c(C)cc(C)cc2C)CC1=O` (configuration not stated): “inactive”; `C=CCC1=C(C)[C@@H](OC(=O)[C@@H]2[C@@H](C=C(C)C)C2(C)C)CC1=O`: “inactive”; `COc1nc(NC(C)C)nc(NC(C)C)n1`: “inactive”.
Next, `COP(N)(=O)SC` (configuration not stated): “inactive”.
Turning to `CCOc1cc(Oc2ccc(C(F)(F)F)cc2Cl)ccc1[N+](=O)[O-]`, the call was inactive.
Take `Oc1ccccc1-c1ccccc1`: the result was inactive.
Take `CC(C)(C)c1ccc(CSc2cnn(C(C)(C)C)c(=O)c2Cl)cc1`: the compound was called inactive.
With `Fc1ccc(Oc2ccnc3cc(Cl)cc(Cl)c23)cc1` the entry was “inactive”; with `O=C(O)COc1nc(Cl)c(Cl)cc1Cl`, “inactive”; with `CCOC(=O)CC(SP(=S)(OC)OC)C(=O)OCC` (configuration not stated), “inactive”.
Next, `CC(C)Oc1cc(-n2nc(C(C)(C)C)oc2=O)c(Cl)cc1Cl`: “inactive”; `OC(c1ccc(Cl)cc1)(c1cncnc1)c1ccccc1Cl` (configuration not stated): “inactive”.
With `Cc1cc(Cl)ccc1OCC(=O)O`, the call was inactive.
With `O=C(Nc1ccccc1)Nc1ccnc(Cl)c1` the entry was “inactive”.
With `C=CCC1=C(C)C(OC(=O)C2C(C=C(C)C)C2(C)C)CC1=O` (configuration not stated) the entry was “inactive”; with `COC(=O)N(OC)c1ccccc1COc1ccn(-c2ccc(Cl)cc2)n1`, “inactive”; with `C#CCOS(=O)OC1CCCCC1Oc1ccc(C(C)(C)C)cc1` (configuration not stated), “inactive”.
For `COC(=O)C=C(C)OP(=O)(OC)OC`, the compound was called inactive.
As for `Cc1ccc(-c2c(Cl)nc(C#N)n2S(=O)(=O)N(C)C)cc1`, the result was inactive.
With `N#Cc1nn(-c2c(Cl)cc(C(F)(F)F)cc2Cl)c(N)c1S(=O)C(F)(F)F` (configuration not stated) the entry was “inactive”; with `CCCCNC(=O)n1c(NC(=O)OC)nc2ccccc21`, “inactive”; with `CCCCNC(=O)OCC#CI`, “inactive”.
With `COP(=S)(OC)Oc1nc(Cl)c(Cl)cc1Cl` the entry was “inactive”.
